# Values joined by “and” are separate entries in the source; they are usually repeats but may differ in a detail not shown here. Identical values can stand only once. Screen size: about 5,500 compounds; about 2,000 (36%) were called active. Not shown: some 18% with an inconclusive outcome. Cut-off read from the data, not from the text of the source: active = normalized growth mostly below about 0.91 (no sharp cut-off); inconclusive = no clear call, values can overlap the other calls; inactive = mostly above about 0.92. Some of the results follow. More than one record can exist for a structure, and the calls need not agree.
# Assay: chemical genetic growth profiling, strain panel (AID 1159580);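 note: tested at 20 µM; growth read once vehicle control cultures reached saturation at 30 °C; 1 = growth at the plate median or of vehicle wells; lower values mean less growth of the strain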
# Conditions: growth OD
compound,measurement,setting,value
Oc1ccc(O)cc1,normalized growth,"S. cerevisiae deletion strains, locus YAL013W, strain DEP1, stronger effect = lower value",0.989 (inactive) and 0.9 (active)
same,normalized growth,"S. cerevisiae deletion strains, locus YAL040C, strain CLN3, stronger effect = lower value",1.1 (inactive)
same,normalized growth,"S. cerevisiae deletion strains, locus YBR021W, strain FUR4, stronger effect = lower value",0.688 (active)
same,normalized growth,"S. cerevisiae deletion strains, locus YBR229C, strain ROT2, stronger effect = lower value",1.02 (inactive)
same,normalized growth,"S. cerevisiae deletion strains, locus YCL029C, strain bik1, stronger effect = lower value",1.04 (inactive)
same,normalized growth,"S. cerevisiae deletion strains, locus YCL061C, strain MRC1 (second series), stronger effect = lower value",0.978 (inactive)
same,normalized growth,"S. cerevisiae deletion strains, locus YDL035C, strain GPR1, stronger effect = lower value",0.9 (inactive)
same,normalized growth,"S. cerevisiae deletion strains, locus YDL074C, strain BRE1, stronger effect = lower value",0.96 (inactive)
same,normalized growth,"S. cerevisiae deletion strains, locus YDL101C, strain DUN1, stronger effect = lower value",1.02 (inactive)
same,normalized growth,"S. cerevisiae deletion strains, locus YDL134C, strain PPH21, stronger effect = lower value",0.987 (inactive)
same,normalized growth,"S. cerevisiae deletion strains, locus YDL185W, strain tfp1, stronger effect = lower value",1.01 (inactive)
same,normalized growth,"S. cerevisiae deletion strains, locus YDL192W, strain arf1, stronger effect = lower value",1.02 (inactive)
same,normalized growth,"S. cerevisiae deletion strains, locus YDR101C, strain arx1, stronger effect = lower value",1.03 (inactive)
same,normalized growth,"S. cerevisiae deletion strains, locus YDR150W, strain NUM1, stronger effect = lower value",1.01 (inactive) and 0.953 (inactive)
same,normalized growth,"S. cerevisiae deletion strains, locus YDR162C, strain NBP2, stronger effect = lower value",0.987 (inactive)
same,normalized growth,"S. cerevisiae deletion strains, locus YDR318W, strain mcm21, stronger effect = lower value",1 (inactive)
same,normalized growth,"S. cerevisiae deletion strains, locus YDR363W, strain ESC2, stronger effect = lower value",0.997 (inactive)
same,normalized growth,"S. cerevisiae deletion strains, locus YDR388W, stronger effect = lower value",0.999 (inactive)
same,normalized growth,"S. cerevisiae deletion strains, locus YDR502C, strain sam2, stronger effect = lower value",1.02 (inactive)
same,normalized growth,"S. cerevisiae deletion strains, locus YEL061C, strain CIN8, stronger effect = lower value",1.02 (inactive)
same,normalized growth,"S. cerevisiae deletion strains, locus YER002W, strain NOP16, stronger effect = lower value",1 (inactive)
same,normalized growth,"S. cerevisiae deletion strains, locus YER110C, stronger effect = lower value",1.04 (inactive)
same,normalized growth,"S. cerevisiae deletion strains, locus YER155C, strain BEM2, stronger effect = lower value",1.02 (inactive)
same,normalized growth,"S. cerevisiae deletion strains, locus YER167W, strain BCK2, stronger effect = lower value",0.926 (inactive)
same,normalized growth,"S. cerevisiae deletion strains, locus YGL078C, strain dbp3, stronger effect = lower value",1.03 (inactive)
same,normalized growth,"S. cerevisiae deletion strains, locus YGL086W, strain mad1, stronger effect = lower value",0.985 (inactive)
same,normalized growth,"S. cerevisiae deletion strains, locus YGL248W, strain PDE1, stronger effect = lower value",0.975 (inactive)
same,normalized growth,"S. cerevisiae deletion strains, locus YGR078C, strain PAC10, stronger effect = lower value",0.858 (inactive) and 1.01 (inactive)
same,normalized growth,"S. cerevisiae deletion strains, locus YGR135W, strain pre9, stronger effect = lower value",0.964 (inactive)
same,normalized growth,"S. cerevisiae deletion strains, locus YGR229C, strain SMI1, stronger effect = lower value",0.637 (active)
same,normalized growth,"S. cerevisiae deletion strains, locus YGR252W, strain gcn5, stronger effect = lower value",0.765 (active)
same,normalized growth,"S. cerevisiae deletion strains, locus YHR030C, strain SLT2, stronger effect = lower value",1 (inactive) and 1.03 (inactive)
same,normalized growth,"S. cerevisiae deletion strains, locus YHR079C, strain IRE1 (second series), stronger effect = lower value",1 (inactive)
same,normalized growth,"S. cerevisiae deletion strains, locus YHR079C, strain IRE1, stronger effect = lower value",1.05 (inactive)
same,normalized growth,"S. cerevisiae deletion strains, locus YHR094C, strain hxt1, stronger effect = lower value",1.01 (inactive)
same,normalized growth,"S. cerevisiae deletion strains, locus YHR129C, strain ARP1, stronger effect = lower value",1.01 (inactive)
same,normalized growth,"S. cerevisiae deletion strains, locus YHR200W, strain rpn10, stronger effect = lower value",1 (inactive)
same,normalized growth,"S. cerevisiae deletion strains, locus YIL066C, strain RNR3, stronger effect = lower value",0.993 (inactive)
same,normalized growth,"S. cerevisiae deletion strains, locus YIL073C, strain SPO22, stronger effect = lower value",0.82 (inactive)
same,normalized growth,"S. cerevisiae deletion strains, locus YIL125W, strain kgd1, stronger effect = lower value",1.03 (inactive)
same,normalized growth,"S. cerevisiae deletion strains, locus YIR030C, strain dcg1, stronger effect = lower value",1.06 (inactive)
same,normalized growth,"S. cerevisiae deletion strains, locus YJL095W, strain BCK1, stronger effect = lower value",0.968 (inactive) and 1.01 (inactive)
same,normalized growth,"S. cerevisiae deletion strains, locus YJL134W, strain LCB3, stronger effect = lower value",1.02 (inactive)
same,normalized growth,"S. cerevisiae deletion strains, locus YJL168C, strain set2, stronger effect = lower value",1.02 (inactive)
same,normalized growth,"S. cerevisiae deletion strains, locus YJL187C, strain SWE1 (second series), stronger effect = lower value",1.01 (inactive)
same,normalized growth,"S. cerevisiae deletion strains, locus YJR043C, strain POL32, stronger effect = lower value",0.86 (inactive)
same,normalized growth,"S. cerevisiae deletion strains, locus YJR066W, strain TOR1, stronger effect = lower value",1.02 (inactive)
same,normalized growth,"S. cerevisiae deletion strains, locus YJR075W, strain HOC1, stronger effect = lower value",0.951 (inactive)
same,normalized growth,"S. cerevisiae deletion strains, locus YKL009W, strain mrt4, stronger effect = lower value",1.03 (inactive)
same,normalized growth,"S. cerevisiae deletion strains, locus YKL068W, stronger effect = lower value",1.01 (inactive)
same,normalized growth,"S. cerevisiae deletion strains, locus YKL085W, strain MDH1 (second series), stronger effect = lower value",1.02 (inactive)
same,normalized growth,"S. cerevisiae deletion strains, locus YKL085W, strain MDH1, stronger effect = lower value",1.02 (inactive)
same,normalized growth,"S. cerevisiae deletion strains, locus YKL190W, strain CNB1, stronger effect = lower value",1 (inactive)
same,normalized growth,"S. cerevisiae deletion strains, locus YKR001C, strain vps1, stronger effect = lower value",0.927 (inactive)
same,normalized growth,"S. cerevisiae deletion strains, locus YLR039C, strain RIC1, stronger effect = lower value",0.904 (inactive)
same,normalized growth,"S. cerevisiae deletion strains, locus YLR058C, strain SHM2, stronger effect = lower value",1.01 (inactive)
same,normalized growth,"S. cerevisiae deletion strains, locus YLR102C, strain apc9, stronger effect = lower value",1.03 (inactive)
same,normalized growth,"S. cerevisiae deletion strains, locus YLR113W, strain HOG1, stronger effect = lower value",1.04 (inactive)
same,normalized growth,"S. cerevisiae deletion strains, locus YLR262C, strain YPT6, stronger effect = lower value",0.843 (inactive)
same,normalized growth,"S. cerevisiae deletion strains, locus YLR268W, strain sec22, stronger effect = lower value",0.98 (inactive)
same,normalized growth,"S. cerevisiae deletion strains, locus YLR330W, strain CHS5, stronger effect = lower value",1.01 (inactive)
same,normalized growth,"S. cerevisiae deletion strains, locus YLR342W, strain FKS1 (second series), stronger effect = lower value",0.801 (inactive)
same,normalized growth,"S. cerevisiae deletion strains, locus YLR371W, strain rom2, stronger effect = lower value",1.03 (inactive)
same,normalized growth,"S. cerevisiae deletion strains, locus YLR418C, strain cdc73, stronger effect = lower value",0.845 (inactive)
same,normalized growth,"S. cerevisiae deletion strains, locus YML016C, strain PPZ1, stronger effect = lower value",1.01 (inactive)
same,normalized growth,"S. cerevisiae deletion strains, locus YML032C, strain rad52, stronger effect = lower value",0.937 (inactive)
same,normalized growth,"S. cerevisiae deletion strains, locus YML124C, strain tub3, stronger effect = lower value",1.03 (inactive)
same,normalized growth,"S. cerevisiae deletion strains, locus YMR078C, strain ctf18, stronger effect = lower value",1.04 (inactive)
same,normalized growth,"S. cerevisiae deletion strains, locus YMR223W, strain ubp8, stronger effect = lower value",0.996 (inactive)
same,normalized growth,"S. cerevisiae deletion strains, locus YMR263W, strain SAP30, stronger effect = lower value",0.989 (inactive)
same,normalized growth,"S. cerevisiae deletion strains, locus YMR307W, strain GAS1, stronger effect = lower value",0.716 (inactive) and 0.967 (inactive)
same,normalized growth,"S. cerevisiae deletion strains, locus YNL067W, strain RPL9B, stronger effect = lower value",0.933 (inactive)
same,normalized growth,"S. cerevisiae deletion strains, locus YNL128W, strain TEP1, stronger effect = lower value",1.02 (inactive)
same,normalized growth,"S. cerevisiae deletion strains, locus YNL153C, strain GIM3, stronger effect = lower value",0.995 (inactive)
same,normalized growth,"S. cerevisiae deletion strains, locus YNL175C, strain NOP13, stronger effect = lower value",1 (inactive)
same,normalized growth,"S. cerevisiae deletion strains, locus YNL183C, strain NPR1, stronger effect = lower value",1.03 (inactive)
same,normalized growth,"S. cerevisiae deletion strains, locus YNL197C, strain WHI3, stronger effect = lower value",1.01 (inactive)
same,normalized growth,"S. cerevisiae deletion strains, locus YNL224C, strain SQS1, stronger effect = lower value",1.02 (inactive)
same,normalized growth,"S. cerevisiae deletion strains, locus YNL233W, strain BNI4, stronger effect = lower value",0.985 (inactive)
same,normalized growth,"S. cerevisiae deletion strains, locus YNL250W, strain rad50, stronger effect = lower value",1.03 (inactive)
same,normalized growth,"S. cerevisiae deletion strains, locus YNL271C, strain bni1, stronger effect = lower value",1.05 (inactive)
same,normalized growth,"S. cerevisiae deletion strains, locus YNL298W, strain CLA4, stronger effect = lower value",1.04 (inactive)
same,normalized growth,"S. cerevisiae deletion strains, locus YNL307C, strain MCK1, stronger effect = lower value",0.794 (active)
same,normalized growth,"S. cerevisiae deletion strains, locus YNL322C, strain KRE1, stronger effect = lower value",1.02 (inactive)
same,normalized growth,"S. cerevisiae deletion strains, locus YNR052C, strain pop2, stronger effect = lower value",1.04 (inactive)
same,normalized growth,"S. cerevisiae deletion strains, locus YOL006C, strain TOP1, stronger effect = lower value",0.636 (inactive)
same,normalized growth,"S. cerevisiae deletion strains, locus YOL012C, strain htz1",0.667 (inactive)
same,normalized growth,"S. cerevisiae deletion strains, locus YOL147C, strain pex11, stronger effect = lower value",1.03 (inactive)
same,normalized growth,"S. cerevisiae deletion strains, locus YOR061W, strain CKA2, stronger effect = lower value",1.01 (inactive)
same,normalized growth,"S. cerevisiae deletion strains, locus YOR069W, strain VPS5, stronger effect = lower value",1.01 (inactive)
same,normalized growth,"S. cerevisiae deletion strains, locus YOR083W, strain WHI5 (second series), stronger effect = lower value",0.893 (inactive)
same,normalized growth,"S. cerevisiae deletion strains, locus YOR136W, strain idh2, stronger effect = lower value",1.03 (inactive)
same,normalized growth,"S. cerevisiae deletion strains, locus YOR144C, strain elg1, stronger effect = lower value",1.02 (inactive)
same,normalized growth,"S. cerevisiae deletion strains, locus YOR184W, strain ser1, stronger effect = lower value",0.979 (inactive)
same,normalized growth,"S. cerevisiae deletion strains, locus YOR231W, strain MKK1, stronger effect = lower value",1.06 (inactive)
same,normalized growth,"S. cerevisiae deletion strains, locus YOR316C, strain cot1, stronger effect = lower value",1.03 (inactive)
same,normalized growth,"S. cerevisiae deletion strains, locus YPL055C, strain LGE1, stronger effect = lower value",0.851 (inactive)
same,normalized growth,"S. cerevisiae deletion strains, locus YPL241C, strain CIN2, stronger effect = lower value",1.01 (inactive) and 1 (inactive)
same,normalized growth,"S. cerevisiae deletion strains, locus YPL256C, strain CLN2, stronger effect = lower value",1.08 (inactive)
same,normalized growth,"S. cerevisiae deletion strains, locus YPR119W, strain clb2, stronger effect = lower value",1.04 (inactive)
same,normalized growth,"S. cerevisiae deletion strains, locus YPR141C, strain kar3, stronger effect = lower value",1.03 (inactive)
same,normalized growth,"S. cerevisiae deletion strains, locus YPR163C, strain tif3, stronger effect = lower value",1 (inactive)
same,normalized growth,"S. cerevisiae deletion strains, locus YPR167C, strain met16, stronger effect = lower value",1.02 (inactive)
same,normalized growth,"S. cerevisiae deletion strains, strain wtn01, stronger effect = lower value",0.999 (inactive)
same,normalized growth,"S. cerevisiae strains, strain wild type, stronger effect = lower value",1.01 (inactive)

# Reference: PubChem BioAssay AID1159580 (chemical genetic matrix, 2015)
